# High-throughput results deposited in PubChem by several laboratories.
# Compounds with a hit are over-represented: about 2.3% of the library has one in this group of screens.
# HIF-2a inh = inhibitors of HIF-2a. 786-0 RCC cells HIF-2a reporter, luciferase luminescence, overnight. inhibition, % at 18.8 µM. 360,000 tested, 0.72% active;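 active = inhibition of the luminescence signal of 40% or more relative to plate controls, in a single-dose primary screen at 18.75 µM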
# LGR2 antag = inhibitors of bursicon-induced Drosophila LGR2 receptor cAMP signaling | HEK293 LGR2, CRE-luciferase, bursicon-stimulated, 4 h | inhibition, % at 9.99 µM | 380,000 tested, 0.35% active | AID 720647;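 active = drop in luminescence signal, shown as inhibition above about 50% in the replicate tests, limit read from the data, passing the limit was not always enough; inconclusive = probably only some replicates passing the limit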;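 also: agonist challenge used bursicon conditioned medium at about half maximal strength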
# KKLEB tox = counter-screen for CF NF-kB inhibitors: cytotoxicity. KKLEB CF airway cells viability, ATPlite luminescence, overnight; hits give low values; cells stimulated with P. aeruginosa culture filtrate. activity change (cytotoxicity), % at 5 µM. 360,000 tested, 0.36% active;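 active = corrected activity change at or below -50% at 5 µM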
# iPSC survival up = hiPSC single-cell survival enhancement. 360,000 tested, 0.044% active. ATPlite luminescence; 100% = ROCK inhibitor wells, 0% = DMSO. survival enhancement, % at 20 µM; in the data active = survival enhancement above about 18%;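 also: cells exposed to compounds for 16 hours before the ATP read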
# TWEAK-Fn14 inh = inhibitors of TWEAK-Fn14 interaction signaling. TWEAK-stimulated Fn14 reporter cells, luciferase luminescence, 8 h. inhibition, % at 10 µM. 360,000 tested, 2% active. AID 1159606; in the data active = inhibition above about 50%
# CF NFkB block = inhibitors of cystic fibrosis induced NF-kB. KKLEB NF-kB-GFP reporter, PAF-induced, GFP fluorescence overnight. inhibition, % at 5 µM. 360,000 tested, 0.86% active;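 active = at least 50% inhibition at 5 µM, scaled per plate between neutral and stimulator controls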;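 also: PAF is a Pseudomonas aeruginosa culture filtrate used as stimulus; plate controls were PAF-stimulated DMSO wells for no effect and unstimulated DMSO wells for full effect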
# An asterisk follows results filed as active; ? = inconclusive; · = no result given.
SMILES,HIF-2a inh,LGR2 antag,KKLEB tox,iPSC survival up,TWEAK-Fn14 inh,CF NFkB block
COCC(=O)Nc1ccc2c(c1)[C@H]1C[C@H](CC(=O)NCc3cccc(F)c3)O[C@@H](CO)[C@H]1O2,·,-3,·,·,·,·
CN(C)c1ccc(/C=C/C(=O)c2ccccc2O)cc1,-288,-2,-5,-2,58*,0
CCOC(=O)C(=O)/C(=C\N(C)C)c1onc(-c2c(F)cccc2Cl)c1C(=O)OC,8,12,2,20*,2,-4
NC(=O)c1c(NC(=O)c2ccc([N+](=O)[O-])o2)sc2c1CCCC2,7,7,-64*,-1,13,107*
C[C@H](CO)N1C[C@H](C)[C@H](CN(C)C(=O)Nc2ccc(F)cc2)Oc2c(NC(=O)c3nc4ccccc4s3)cccc2C1=O,·,-32,·,·,·,·
Brc1cc2c(cc1/C=N/Nc1nc3ccccc3s1)OCO2,-230,-116,4,0,57*,4
Cc1ccccc1OCC(=O)Nc1sc2c(c1C#N)CC(C)(C)NC2(C)C,10,-26,-7,3,31,10
C[C@@H]1CN([C@H](C)CO)C(=O)c2cc(NC(=O)Nc3ccc(C(F)(F)F)cc3)ccc2O[C@@H]1CN(C)S(=O)(=O)c1ccc(F)cc1,·,17,·,·,·,·
CCOC(=O)c1oc2ccccc2c1CN1CCN(C)CC1,13,·,7,1,86*,-3
Cc1noc(C)c1S(=O)(=O)Nc1ccc2c(c1)C(=O)N([C@H](C)CO)C[C@H](C)[C@H](CN(C)C(=O)C1CCCCC1)OCCCC[C@@H](C)O2,·,-17,·,·,·,·
COCC(=O)N(C)C[C@H]1Oc2cc(C#CC3CCCC3)ccc2S(=O)(=O)N([C@H](C)CO)C[C@H]1C,·,0,·,·,·,·
COC(=O)c1cccc(NC(=O)/C=C/c2ccc([N+](=O)[O-])cc2)c1,-36,1,-27,-4,4,-7
Oc1ccc(Cl)cc1N=Nc1ccccc1,-37,-21,1,-1,-17,-16
CCc1ccc(/C=C2\SC(=S)N(CCCC(=O)NC3=NCCS3)C2=O)cc1,83*,1,-18,6,92*,5
O=c1[nH]c(=S)[nH]c2c1C(c1ccc(Br)cc1)c1c([nH]c(=S)[nH]c1=O)O2,14,13,-8,0,77*,13
CCOC(=O)CN(C(=O)CSc1nnc2c(n1)[nH]c1ccc(OC)cc12)c1ccc(F)cc1,13,·,8,3,66*,-10
COc1cc(C(=O)Oc2cc(N)n(S(=O)(=O)c3ccc(F)cc3)n2)cc(OC)c1OC,7,-4,-15,0,24,17
CCOc1ccc2nc(Nc3nc(CSc4nnnn4-c4ccccc4)cc(=O)[nH]3)nc(C)c2c1,10,·,-10,1,22,14
C=CCOc1ccccc1CN(C(=O)CCl)c1ccc2c(c1)OCO2,-14,-15,-85*,0,26,92*
COc1ccc(-c2nc3ccccc3s2)cc1O,40,·,-54*,-6,99*,-10
Cc1ccc(N/N=C(\C#N)C(N)=S)cc1C,-80,·,0,0,62*,67*
C[C@H](O)C#Cc1ccc2c(c1)O[C@H](CN(C)C(=O)CC1CC1)[C@@H](C)CN([C@H](C)CO)S2(=O)=O,·,-5,·,·,·,·
Cc1ccc(S(=O)(=O)N(C)C[C@H]2Oc3ccc(NC(=O)CCC(F)(F)F)cc3CC(=O)N([C@H](C)CO)C[C@@H]2C)cc1,·,3,·,·,·,·
Cc1cc(OCC(O)CNC(C)c2ccccc2)ccc1C(C)C (stereo not drawn),9,66*,6,-1,0,6
COc1ccc(S(=O)(=O)N2CCCC2CNC(=O)C(=O)Nc2ccc(C)cc2)cc1 (stereo not drawn),-4,10,6,0,0,1
SMILES,HIF-2a inh,LGR2 antag,KKLEB tox,iPSC survival up,TWEAK-Fn14 inh,CF NFkB block
COc1ccc(/C=C2\SC(=S)N(CCC(=O)N3CCCCC3)C2=O)cc1,76*,0,0,-1,50*,12
COC1=C(Nc2ccccc2)C(=O)c2ccccc2C1=O,-51,27,-7,0,16,50*
CCC(=O)NC1=C(NC(C)c2ccccc2)C(=O)c2ccccc2C1=O (stereo not drawn),-5,·,9,-2,7,12
CCOC(=O)CSc1n[nH]c(NC(=O)c2ccc(F)cc2)n1,-20,·,0,1,50*,6
O=C(c1ccccc1)N1CCC(c2nc(-c3ccc(S(=O)(=O)N4CCOCC4)cc3)no2)CC1,4,·,2,8,62*,1
CSc1nc2ccc(NC(=O)c3ccccn3)cc2s1,-32,71*,-39,-1,72*,-4
N#Cc1ccc(-c2ccc(C3[C@@H]4CN(C(=O)C5CC5)C[C@H]3N4)cc2)cc1 (stereo partly drawn),·,90*,·,·,·,·
CC(C)N1C(=O)C(Cc2nc3ccccc3c(=O)n2-c2ccccc2)c2ccccc21 (stereo not drawn),18,-8,4,1,2,-16
Cc1csc(NC(=O)c2cnc3ccccc3n2)n1,-46,58*,-4,0,52*,-28
Cc1nn(-c2ccccc2)c(Cl)c1/C=N/NC(=O)c1cccc(S(=O)(=O)N2CCCC2)c1,18,-5,-26,-1,62*,29
C[C@H](CO)N1C[C@H](C)[C@@H](CN(C)C(=O)C2CCCCC2)Oc2ncc(-c3ccccc3)cc2C1=O,·,-6,·,·,·,·
COc1ccccc1CNC(=O)C[C@H]1C[C@@H]2c3cc(NC(=O)C4CCOCC4)ccc3O[C@@H]2[C@H](CO)O1,·,-8,·,·,·,·
CCC(=O)Nc1ccc2c(c1)C(=O)N(C)[C@@H]1CC[C@@H](CC(=O)N3CCCCC3)O[C@@H]1CO2,·,-3,·,·,·,·
CC(=O)N(Cc1c(C)nn(-c2ccccc2)c1Cl)c1ccc(Cl)cc1,29,·,-10,-2,5,18
CCCCNC(=O)O[C@@H]1C[C@H]2CCCC(=O)N3CC[C@@H](C1)[C@@H]23,1,-4,-11,7,-1,11
CN(c1cccc(NC(=O)CN(c2ccc(C34CC5CC(CC(C5)C3)C4)cc2)S(C)(=O)=O)c1)S(C)(=O)=O,-56,·,2,3,61*,-21
Cc1noc(C)c1S(=O)(=O)N(C)C[C@H]1OCCCC[C@@H](C)Oc2ccc(NS(=O)(=O)c3cccs3)cc2C(=O)N([C@@H](C)CO)C[C@H]1C,·,-4,·,·,·,·
O=C(O)CSc1ncnc2scc(-c3ccccc3)c12,14,12,6,2,12,9
N/C(=N\OC(=O)c1ccccc1Cl)c1ccccc1,-249,60*,-7,-4,43,8
Cc1ccccc1Nc1nc(Nc2ccccc2C)nc(SC2=NCCS2)n1,-21,2,-2,-2,71*,16
